Sampled rows, rich in hits. Any-hit rate of the full collection: about 19%.
DT40 TDP1 CPT: DT40-hTDP1 cell growth loss with CPT. chicken DT40 Tdp1-/-;hTDP1 cells + 20 nM CPT, ATP luminescence, 48 h. Potency, µM (series often up to 46.2 µM), inactives show top-dose activity change, negative = growth inhibition, actives largely listed as inhibitors. 12% of 420,000 active. AID 686979; also: nearly all actives have a fitted effect of over 55% in size
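Cell growth measured by CellTiter-Glo luminescence after a minimum 48 h, 37 C compound exposure with 20 nM CPT in Tdp1-knockout DT40 cells stably expressing hTDP1, seeded 400/well; qHTS titration format.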
RORg inh: ROR gamma (mouse) transcription inhibition. P51450. Drosophila S2 Gal4-RORgamma UAS-luciferase reporter, 20 h. Potency, µM (doses to about 53.6 µM), without a hit: at the top dose activity change, negative = inhibition, actives largely listed as inhibitors. 5.4% of 310,000 active. AID 2551; also: nearly all actives have a fitted effect of over 60% in size
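Stable Schneider cell line, Gal4 DNA-binding domain fused to ROR gamma, UAS-luciferase. Cmpd 1 hr RT → CuSO4 700 uM final → 20 hr RT → luciferase reagent 10 min → luminescence.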
DT40 TDP1 no CPT: qHTS for Inhibitors of human tyrosyl-DNA phosphodiesterase 1 (TDP1): qHTS in cells in absence of CPT | DT40 Tdp1-/- hTDP1 cells, no CPT, ATP luminescence, 48 h | Potency, µM (series often up to 46.2 µM), for inactives: at the highest dose activity change, negative = growth inhibition, actives largely listed as inhibitors | AID 686978, 2013 | 15% of 420,000 active; also: nearly all actives have a fitted effect of over 55% in size
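DT40 Tdp1-/-;hTDP1 cells, no CPT (DMSO vehicle only), 400 cells/well; compounds pin-transferred; ≥48 hr, 37 °C; CellTiter-Glo 30 min RT dark, luminescence read.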
TDP1 inh: TDP1 (human) enzyme inhibition; Q9NUW8; recombinant TDP1, AlphaScreen DNA substrate cleavage; Potency, µM (titrated, usually from 130 µM), for the others: at the highest dose activity change, negative = inhibition, actives largely listed as inhibitors; 0.28% of 350,000 active; AID 485290; also: nearly all actives have a fitted effect of over 40% in size
Target sequence (Q9NUW8 whole entry, looked up): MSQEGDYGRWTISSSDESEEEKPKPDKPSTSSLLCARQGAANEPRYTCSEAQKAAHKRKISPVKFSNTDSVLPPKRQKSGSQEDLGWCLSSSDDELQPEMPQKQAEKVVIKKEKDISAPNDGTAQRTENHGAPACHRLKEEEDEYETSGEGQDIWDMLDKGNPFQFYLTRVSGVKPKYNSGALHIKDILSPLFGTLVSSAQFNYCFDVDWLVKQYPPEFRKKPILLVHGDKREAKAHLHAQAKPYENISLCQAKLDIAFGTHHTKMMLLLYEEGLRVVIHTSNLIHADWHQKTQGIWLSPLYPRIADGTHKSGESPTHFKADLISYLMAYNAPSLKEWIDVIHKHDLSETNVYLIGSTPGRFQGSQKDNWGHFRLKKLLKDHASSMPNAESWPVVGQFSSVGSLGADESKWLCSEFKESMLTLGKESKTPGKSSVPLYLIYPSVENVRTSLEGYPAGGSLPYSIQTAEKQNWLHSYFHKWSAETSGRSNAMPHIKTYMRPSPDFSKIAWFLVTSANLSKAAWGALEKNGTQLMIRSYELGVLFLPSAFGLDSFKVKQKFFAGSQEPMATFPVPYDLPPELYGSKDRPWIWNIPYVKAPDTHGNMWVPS
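Enzyme-compound mixtures sat 15 min at room temperature, followed by a 5 min reaction with 15 nM final substrate and 10 min with AlphaScreen beads. Recombinant human Tdp1 was used at 1 nM final.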
Gal4-VP16 FLuc: inhibits Gal4-VP16 luciferase reporter, ROR gamma counter-screen; Drosophila S2 Gal4-VP16 UAS-luciferase, luminescence, 20 h; 3.5% of 310,000 active; Potency, µM (series often up to 53.6 µM), for the others: at the top dose activity, negative = inhibition, hits mostly inhibitors;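 also: Gal4-VP16 expression switched on by copper sulfate through the metallothionein promoter; nearly all actives have a fitted effect of over 50% in size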
* = called active by the depositor; u = inconclusive; x = no result given; [ ] = dose if it differs, or a comment. Calls follow the shape of the dose curve; as a rule, active = well fitted curve in the direction sought with a large enough effect; inconclusive = small, poorly fitted or top-dose-only effect, or another doubt; inactive = no such curve, though single readings can be large; an effect the other way counts as inactive or inconclusive. % is scaled to controls: 0 for no effect and ±100 for the full control effect; potency is read from the fitted curve at half-maximal effect.

SMILES	DT40 TDP1 CPT	RORg inh	DT40 TDP1 no CPT	TDP1 inh	Gal4-VP16 FLuc
Clc1cccc(Cc2c(-c3cccc(Br)c3)nc3c4ccccc4ccn23)c1	-29%	x	-21%	x	x
CC1CN(c2ccc(Oc3ccccc3)cc2)c2nc3c(c(=O)n(CC(N)=O)c(=O)n3C)n2C1 (centres undefined)	-1%	0%	u	x	-5%
CCOc1cc(/C=C\[N+](=O)[O-])ccc1OCC(=O)Nc1ccccc1C	0.92µM*	1.1µM*	0.58µM*	-2%	1.8µM*
CN1CCCCC1=NCCCn1cnc2c1c(=O)n(C)c(=O)n2C	-3%	18%	-19%	-4%	-5%
CO/N=C/c1ccc(N2CCN(C(=O)c3ccc(C)cc3)CC2)c([N+](=O)[O-])c1	18µM*	u	15µM*	8%	u
CN(C)S(=O)(=O)c1ccc(C(=O)NCCSc2c(-c3ccc(Cl)cc3)[nH]c3ccccc23)cc1	4.1µM*	x	5.2µM*	9%	x
COc1ccc(C(CNC(=O)COc2cc(C)c(Cl)c(C)c2)N2CCCCC2)cc1 (centres undefined)	23µM*	u	16µM*	3%	u
CON(C)C(=O)CC(CN(Cc1ccccc1)C(=O)OC(C)(C)C)c1ccc(Cl)cc1 (centres undefined)	23µM*	x	u	-3%	x
CCC(=O)N1Cc2cc(C(=O)N(C)C)nc(-c3cccc(-c4cncnc4)c3)c2[C@@H]1CCO	0%	x	-5%	x	x
CC(=O)N/C(N)=N/c1nc2cc(C)ccc2o1	-3%	11µM*	-15%	6%	u
COc1ccc2[nH]cc(CCNc3ncnc4ccc(-c5ccc6c(c5)OCO6)cc34)c2c1	u	33%	16µM*	x	-2%
CCOC(=O)C1=CCN(S(=O)(=O)c2ccc(Br)cc2)C1c1cccc(C)c1 (centres undefined)	u	x	26µM*	x	x
CCOc1ccc(-c2csc(NC(=O)c3ccc(S(=O)(=O)N4CCc5ccccc5C4)cc3)n2)cc1	-15%	28%	-11%	-2%	-1%
COc1cc(CC(=O)NCCc2ccc(S(N)(=O)=O)cc2)cc(OC)c1OC	-4%	4%	3%	7%	-3%
CC(C)c1ccc(OCC(=O)NNC(=S)NC(=O)c2ccco2)c(Br)c1	u	6.3µM*	u	1%	6.3µM*
CCOC(=O)C(C)On1c(-c2ccccc2)nc2ccc([N+](=O)[O-])cc21 (centres undefined)	u	u	18µM*	7%	5%
COc1cc(C)ccc1OCCCOc1ccccc1Cl	u	-32%	u	-2%	-9%
CC1=C(C(=O)NCc2cccc(F)c2)C2(CCCCC2)OC1=O	-25%	x	-14%	0%	x
O=C(OCC(=O)c1ccc[nH]1)c1ccc(S(=O)(=O)N2CCCCCC2)cc1	9%	0%	-4%	4%	2%
CCc1ccc(NC(=O)CCC(=O)N2CCSc3ccccc32)cc1	21µM*	18%	u	x	-3%
Cc1nnc(NCc2ccco2)c2ccccc12	-17%	14%	-16%	1%	-1%
Cc1ccccc1CCNC(=O)c1cc2ccccn2n1	u	x	u	3%	x
C[C@H](O)[C@@H]1C(=O)N2CCc3c([nH]c4ccccc34)[C@@H]2C[C@@H]1N(C)C(=O)Nc1ccccc1	-24%	x	u	x	x
CCc1cc(=O)oc2c3c(cc(OCC(=O)NCc4ccccn4)c12)OC(C)(C)CC3	23µM*	0%	u	x	0%
CC1CCC(NC(=O)C2c3ccccc3C(=O)N2CCCN2CCOCC2)CC1 (centres undefined)	-11%	-20%	-3%	6%	1%
SMILES	DT40 TDP1 CPT	RORg inh	DT40 TDP1 no CPT	TDP1 inh	Gal4-VP16 FLuc
CC(=O)c1c(C)nn(CC(=O)NC2CCCN(Cc3ccc(CC(C)C)cc3)C2)c1C (centres undefined)	21µM*	9%	u	2%	-4%
O=C(COC(=O)Cc1ccsc1)Nc1ccc(S(=O)(=O)N2CCOCC2)cc1	-8%	29%	-14%	8%	2%
CCc1nc(SCC(=O)N2CCCCC2)c2c(=O)n(C)c(=O)n(C)c2n1	-11%	34%	-13%	5%	-4%
COc1cccc(/C=N/NC(=O)CNC(=O)COc2cccc(C)c2)c1O	7.3µM*	0.28µM*	18µM*	0%	2.2µM*
O=C(NCc1ccc2[nH]c3c(c2c1)CCCC3)c1ccc(S(=O)(=O)N2CCOCC2)cc1	-23%	u	u	4%	7%
Cc1ccc(NC(=O)Cn2c(=O)n(-c3ccc(C)cc3)c(=O)c3ccc(C(=O)NCc4ccccc4Cl)cc32)cc1	7.3µM*	x	13µM*	2%	x
O=C(CCC(=O)N1CCOc2ccc(Cl)cc21)NCCCN1CCN(Cc2ccccc2)CC1	u	4%	-21%	x	8%
CC(C)c1ccc(NC(=O)C2Cc3c(-c4ccc5c(c4)OCO5)ccnc3O2)cc1 (centres undefined)	u	x	15µM*	x	x
CC(C)(C)CC(=O)Nc1cccc(-c2cn3cccnc3n2)c1	-27%	-1%	u	-2%	-8%
CCOC(=O)C(C(=O)OCC)c1cc(Br)c2noc3c2c1C(=O)c1ccccc1-3	3.7µM*	u	2.6µM*	2%	u
CC1(Cc2ccc(F)cc2)C(=O)Nc2c(Cl)cccc21 (centres undefined)	-18%	x	-27%	x	x
Cc1nnc(NC(=O)CCS(=O)(=O)c2ccccc2)s1	16µM*	-36%	u	2%[0.0935 µM]	29%
Cc1ccc(C(=O)N2CCc3cc(CNC(=O)CSc4ccccc4)ccc32)cc1	15µM*	x	15µM*	4%	x
Oc1cccc(-c2nc3ccc4ccccc4c3c3c2CCC3)c1	u	-36%	21µM*	-1%	-26%
COc1ccccc1Nc1nc(-c2ccccc2)c(CC(=O)O)s1	-1%	x	-6%	-3%	x
NC(=S)N/N=C/c1ccccc1OC(=O)c1cc2ccccc2oc1=O	u	7.1µM*	6.5µM*	4%	7.1µM*
Cc1cc(-c2ccc(C)c(S(=O)(=O)N(Cc3cccs3)C(C)C)c2)on1	u	x	u	8%	x
COc1ccc(CNC(=O)CN2C(=O)NC(C)(c3ccc(C(C)(C)C)cc3)C2=O)cc1 (centres undefined)	u	u	u	x	-25%
COCCCN(Cc1ccco1)C(=O)c1cc2c(s1)-c1ccc(Cl)cc1S(=O)(=O)C2	-16%	1%	-20%	8%	17%
CCn1c2ccccc2c2cc(/C=N/NC(=O)c3cc(O)cc(O)c3)ccc21	-22%	1%	u	-3%	-10%
O=C(Nc1ccc(N2CCCC2)c(S(=O)(=O)Nc2cccc(C(F)(F)F)c2)c1)c1cccs1	u	-14%[10 µM]	15µM*	1%	-9%
